# Measurements from article PMC11006913.
# Where a chain is given by its changes, count along the chain named.
# Columns and labels:
# Experiment in all cases: PBM; 200 nM protein, PBS
# Conditions in all cases: dsDNA, one strand shown
# HESX1 = HESX1 (Homo sapiens, UniProt Q9UBX0 95-180, F115L)
# PROP1 [1] = target: PROP1 (Homo sapiens, UniProt O75360 56-141)
# PROP1 [2] = target: PROP1 (Homo sapiens, UniProt O75360 56-141, R99H)
# PROP1 [3] = target: PROP1 (Homo sapiens, UniProt O75360 56-141, F88S)
# PROP1 (Homo sapiens, UniProt O75360 56-141, F88S), sequence (O75360 56-141 F88S): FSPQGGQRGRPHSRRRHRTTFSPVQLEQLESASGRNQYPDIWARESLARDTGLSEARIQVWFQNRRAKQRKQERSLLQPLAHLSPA
# NKX2-6 [4] = target: T1, NKX2-6 (Homo sapiens, UniProt A6NCS4 118-204, R150C)
# T1 sequence: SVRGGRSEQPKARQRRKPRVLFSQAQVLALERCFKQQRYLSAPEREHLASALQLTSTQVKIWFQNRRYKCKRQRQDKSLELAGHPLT
# PITX2 = PITX2 (Homo sapiens, UniProt Q99697 72-157)
# VAX1 [5] = target: VAX1 (Homo sapiens, UniProt Q5SQQ9 86-172)
# VAX1 (Homo sapiens, UniProt Q5SQQ9 86-172), sequence (Q5SQQ9 86-172): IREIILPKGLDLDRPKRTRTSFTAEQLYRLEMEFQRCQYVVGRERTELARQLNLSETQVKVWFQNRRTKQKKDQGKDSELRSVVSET
# VAX1 [6] = target: VAX1 (Homo sapiens, UniProt Q5SQQ9 86-172, T142I)
# VAX1 (Homo sapiens, UniProt Q5SQQ9 86-172, T142I), sequence (Q5SQQ9 86-172 T142I): as the sequence (Q5SQQ9 86-172) above, with T57I counted along it
# VAX1 [7] = target: VAX1 (Homo sapiens, UniProt Q5SQQ9 86-172, K157R)
# VAX1 (Homo sapiens, UniProt Q5SQQ9 86-172, K157R), sequence (Q5SQQ9 86-172 K157R): as the sequence (Q5SQQ9 86-172) above, with K72R counted along it
# NKX2-6 [8] = target: T2, NKX2-6 (Homo sapiens, UniProt A6NCS4 118-204)
# T2 sequence: T1 sequence with C33R
# NKX2-6 [9] = target: T3, NKX2-6 (Homo sapiens, UniProt A6NCS4 118-204, F151L)
# T3 sequence: T1 sequence with C33R, F34L
# PROP1 (Homo sapiens, UniProt O75360 56-141), sequence (O75360 56-141): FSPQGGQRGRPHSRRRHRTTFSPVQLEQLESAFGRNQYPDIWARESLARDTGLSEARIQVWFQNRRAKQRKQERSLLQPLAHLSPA
# PROP1 (Homo sapiens, UniProt O75360 56-141, R99H), sequence (O75360 56-141 R99H): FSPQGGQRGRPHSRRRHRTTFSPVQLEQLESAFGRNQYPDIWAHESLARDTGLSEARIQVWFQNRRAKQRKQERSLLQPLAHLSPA
# HESX1, sequence (Q9UBX0 95-180 F115L): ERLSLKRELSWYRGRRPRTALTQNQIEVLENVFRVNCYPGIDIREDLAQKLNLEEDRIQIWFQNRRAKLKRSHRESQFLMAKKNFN
sequence,measurement,setting,value
ATAAATTA,binding signal,HESX1,"7.82 upbm affinity estimate (log intensity, higher = more binding, comparable within an allelic series)"
GCCTTCCC,binding signal,PROP1 [1],"6.64 upbm affinity estimate (log intensity, higher = more binding, comparable within an allelic series)"
same,binding signal,PROP1 [2],"6.59 upbm affinity estimate (log intensity, higher = more binding, comparable within an allelic series)"
same,binding signal,PROP1 [3],"6.59 upbm affinity estimate (log intensity, higher = more binding, comparable within an allelic series)"
CGCTACCG,binding signal,NKX2-6 [4],"9.4 upbm affinity estimate (log intensity, higher = more binding, comparable within an allelic series)"
GCGCGGCA,binding signal,NKX2-6 [4],"9.57 upbm affinity estimate (log intensity, higher = more binding, comparable within an allelic series)"
CCGCAGCC,binding signal,PROP1 [1],"6.67 upbm affinity estimate (log intensity, higher = more binding, comparable within an allelic series)"
same,binding signal,PROP1 [2],"6.75 upbm affinity estimate (log intensity, higher = more binding, comparable within an allelic series)"
same,binding signal,PROP1 [3],"6.52 upbm affinity estimate (log intensity, higher = more binding, comparable within an allelic series)"
CCCAGCCG,binding signal,PITX2,"8.01 upbm affinity estimate (log intensity, higher = more binding, comparable within an allelic series)"
CGGCCTGC,binding signal,PITX2,"7.72 upbm affinity estimate (log intensity, higher = more binding, comparable within an allelic series)"
CCCGGGAC,binding signal,NKX2-6 [4],"9.29 upbm affinity estimate (log intensity, higher = more binding, comparable within an allelic series)"
CAGCGCCG,binding signal,NKX2-6 [4],"9.39 upbm affinity estimate (log intensity, higher = more binding, comparable within an allelic series)"
GGGGGGAC,binding signal,PROP1 [1],"6.32 upbm affinity estimate (log intensity, higher = more binding, comparable within an allelic series)"
same,binding signal,PROP1 [2],"6.19 upbm affinity estimate (log intensity, higher = more binding, comparable within an allelic series)"
same,binding signal,VAX1 [5],"6.83 upbm affinity estimate (log intensity, higher = more binding, comparable within an allelic series)"
same,binding signal,PROP1 [3],"5.57 upbm affinity estimate (log intensity, higher = more binding, comparable within an allelic series)"
same,binding signal,VAX1 [6],"7.14 upbm affinity estimate (log intensity, higher = more binding, comparable within an allelic series)"
same,binding signal,VAX1 [7],"7.04 upbm affinity estimate (log intensity, higher = more binding, comparable within an allelic series)"
GTCCGGAC,binding signal,PROP1 [1],"6.74 upbm affinity estimate (log intensity, higher = more binding, comparable within an allelic series)"
same,binding signal,PROP1 [2],"6.64 upbm affinity estimate (log intensity, higher = more binding, comparable within an allelic series)"
same,binding signal,PROP1 [3],"6.7 upbm affinity estimate (log intensity, higher = more binding, comparable within an allelic series)"
CCCCGGGG,binding signal,NKX2-6 [8],"9.57 upbm affinity estimate (log intensity, higher = more binding, comparable within an allelic series)"
same,binding signal,NKX2-6 [9],"9.2 upbm affinity estimate (log intensity, higher = more binding, comparable within an allelic series)"
AGATATAC,binding signal,VAX1 [5],"8.24 upbm affinity estimate (log intensity, higher = more binding, comparable within an allelic series)"
same,binding signal,VAX1 [6],"8.22 upbm affinity estimate (log intensity, higher = more binding, comparable within an allelic series)"
same,binding signal,VAX1 [7],"8.23 upbm affinity estimate (log intensity, higher = more binding, comparable within an allelic series)"
CGCTGCGC,binding signal,NKX2-6 [8],"9.4 upbm affinity estimate (log intensity, higher = more binding, comparable within an allelic series)"
same,binding signal,VAX1 [5],"7.4 upbm affinity estimate (log intensity, higher = more binding, comparable within an allelic series)"
same,binding signal,NKX2-6 [9],"9.26 upbm affinity estimate (log intensity, higher = more binding, comparable within an allelic series)"
same,binding signal,VAX1 [6],"7.38 upbm affinity estimate (log intensity, higher = more binding, comparable within an allelic series)"
same,binding signal,VAX1 [7],"7.41 upbm affinity estimate (log intensity, higher = more binding, comparable within an allelic series)"
CCGCCAGC,binding signal,NKX2-6 [8],"8.92 upbm affinity estimate (log intensity, higher = more binding, comparable within an allelic series)"
same,binding signal,NKX2-6 [9],"9.24 upbm affinity estimate (log intensity, higher = more binding, comparable within an allelic series)"
AGGGCCCG,binding signal,VAX1 [5],"6.78 upbm affinity estimate (log intensity, higher = more binding, comparable within an allelic series)"
same,binding signal,VAX1 [6],"7.02 upbm affinity estimate (log intensity, higher = more binding, comparable within an allelic series)"
same,binding signal,VAX1 [7],"6.91 upbm affinity estimate (log intensity, higher = more binding, comparable within an allelic series)"
